# Wnt act: activators of Wnt/beta-catenin signaling; Wnt/beta-catenin reporter cell assay, activator, plate reader; activation, % at 9.35 µM; actives 1.2% (n = 300,000); in the data active = activation above about 30%, passing the limit was not always enough; inconclusive = no clear call, values can overlap the other calls;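 also: 0% = neutral control wells and 100% = positive control wells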
# C2C12 statin: suppression of simvastatin myotoxicity. C2C12 myotubes + simvastatin, ATP luminescence, 48 h; scaled: DMSO 0, geranylgeraniol control 100. actives 0.78% (n = 330,000). rescue of ATP level, % at 7.49 µM;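 active = mean ATP rescue above about 67%, or every replicate alone reaching that limit, limit read from the data, passing the limit was not always enough; inconclusive = no clear call, values can overlap the other calls; inactive = mean under the limit and some replicate under it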;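 also: myotubes were challenged with 10 µM simvastatin during compound exposure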
# MITF TRPM1 inh: reduces MITF-dependent TRPM1 promoter luciferase signal; SK-MEL-5 TRPM1 promoter luciferase, 24 h; inhibition, % at 12.5 µM; actives 0.83% (n = 330,000); AID 488899;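 active = mean inhibition across replicates of 60% or more, whatever share of single replicates reaches that level; inconclusive = some that reach 60%, reason not given; inactive = mean inhibition across replicates below 60%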
# EBV LMP1 NFkB: reduces LMP1-driven NF-kappaB luciferase signal | inhibition, % at 12.5 µM | LMP1-induced NF-kappaB luciferase reporter cells, luminescence | actives 0.69% (n = 350,000); in the data active = inhibition above about 41%; inconclusive = no clear call, values can overlap the other calls;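 also: 0% = neutral control wells and 100% = reference inhibitor control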
# MITF act: MITF TRPM1 promoter activation in melanoma cells; SK-MEL-5 TRPM1-promoter luciferase, 24 h; % of positive control, neutral wells = 0; activation, % at 12.5 µM; actives 0.75% (n = 300,000); AID 588334;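 active = mean activation of at least 80% with every replicate also reaching 80%; inconclusive = mean reaches 80% but some replicate falls short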;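 also: 0% = neutral control wells and 100% = parthenolide positive control wells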
# esBAF inh: SWI/SNF esBAF complex inhibition; mouse ES cells, Bmi1-luciferase knock-in reporter, 24 h; 100% = twice the neutral-well signal; reporter increase, % at 12.5 µM; actives 2% (n = 350,000); AID 602393; in the data active = activation above about 40%; inconclusive = no clear call, values can overlap the other calls;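 also: 0% = median of the plate's neutral control wells and 100% = double that signal; a rise in the Bmi1 reporter signal indicates esBAF inhibition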
# * marks the source's active call; other numbers are inactive results; u = inconclusive; x = not tested or not shown. Only some compounds are listed: those with a hit (about 4% of all), similar ones and a draw of the others.
SMILES,Wnt act,C2C12 statin,MITF TRPM1 inh,EBV LMP1 NFkB,MITF act,esBAF inh
COc1ccc(-c2coc3cc(O)ccc3c2=O)cc1OC,x,2.2,-36.0,-5.2,38.7,58.9*
Cc1ccc(S(=O)(=O)Nc2cccc3cccnc23)c([N+](=O)[O-])c1,14.9,u,88.4*,12.6,-88.0,-20.6
Cc1ccc(NC(=O)N(C2=NCC(C)S2)c2ccccc2)cc1 (stereo unspecified),x,1.7,-85.8,-10.5,u,43.3*
C[C@H](CO)N1C[C@H](C)[C@H](CN(C)Cc2ccccc2)Oc2ccc(NC(=O)CCCCCC(=O)Nc3ccccc3N)cc2CC1=O,x,79.9*,x,x,x,-3.7
Cc1cccc(S(=O)(=O)N[C@@H]2CC[C@@H](CCNC(=O)c3cnccn3)O[C@H]2CO)c1,x,9.1,x,x,x,-3.8
C[C@@H]1CN([C@@H](C)CO)S(=O)(=O)c2ccc(-c3cccc(F)c3)cc2O[C@@H]1CN(C)S(C)(=O)=O,x,-9.4,x,x,x,1.5
CCOC(=O)c1sc(NC(=O)c2ccccc2)cc1C,x,-128.9,-35.0,-27.4,x,57.3*
CCc1ccccc1-n1c(-c2ccncc2)n[nH]c1=S,1.0,6.3,8.0,0.0,-5.2,-8.2
CCC(NC(=O)c1cc(COc2cc(C)c(Cl)c(C)c2)on1)c1ccncc1 (stereo unspecified),-1.1,58.2,-0.6,6.8,4.0,0.5
CCc1nnc(NS(=O)(=O)c2ccc(N/C=C(\C=O)c3nc4cc(Cl)ccc4o3)cc2)s1,-3.8,93.1*,8.2,-1.7,-10.2,5.6
Cn1ccnc1SCC(=O)Nc1ccc(SC(F)F)cc1,28.1,18.1,-109.6,-20.4,108.7*,82.1*
CCOC(=O)N1CCN(C(=O)c2ccc3c(=O)n(CCc4ccccc4)c(=O)[nH]c3c2)CC1,-6.3,176.9*,-6.0,13.0,2.6,3.0
COc1cc2c(c(OC)c1OC)-c1ccc(SC)c(=O)cc1C(NC=O)CC2 (stereo unspecified),-4.1,x,63.9*,3.5,x,x
O=C(Nc1ccc(NC(=O)C2CC2)nc1)c1ccccn1,0.0,-17.7,4.7,5.1,-2.8,-44.0
Cc1oc2cc3oc(=O)c(CCC(=O)NCCC(=O)O)c(C)c3cc2c1C,0.3,4.3,14.0,-3.1,-8.7,-7.3
Cc1ccc(NC(=S)Nc2cccc3cnccc23)cc1,26.2,-4.1,11.8,2.1,-10.7,68.3*
O=C(Nc1ccc(Cl)cc1)Nc1ccc(N2CCCC2)c(S(=O)(=O)Nc2ccccc2Cl)c1,-16.1,x,70.7*,38.6,-69.9,x
CCCCn1c(N)c(N(CCC(C)C)C(=O)c2ccc(C)o2)c(=O)[nH]c1=O,-4.1,-4.1,2.6,-3.9,-1.4,-4.5
O=C(Nc1nncs1)c1cc2c(s1)CCC2,29.1,x,-73.1,-15.3,73.8,x
COc1cccc(NC(=O)C2CC2)c1,0.8,4.3,-15.4,-2.4,15.4,9.0
COc1ccc(S(=O)(=O)N2Cc3ccccc3CC2C(=O)Nc2nccs2)cc1OC (stereo unspecified),28.8,x,-40.7,-14.7,41.3,44.5*
Cc1ccc(NC(=O)Nc2cccc(F)c2)nc1,4.4,-12.4,-61.6,-43.7,x,52.6*
C[C@H]1CN([C@@H](C)CO)S(=O)(=O)c2ccc(-c3ccncc3)cc2O[C@H]1CN(C)Cc1ccccn1,x,-7.4,x,x,x,-4.4
CCOc1ccc(/C=N/NC(=O)c2ccccc2O)cc1CN1CC2CC(C1)c1cccc(=O)n1C2 (stereo unspecified),1.0,-0.5,-1.1,-2.9,1.0,57.1*
Clc1nc2ccccc2cc1-c1nnn(-c2ccccc2Br)n1,29.6,-2.6,-43.5,-33.8,46.5,41.2*
SMILES,Wnt act,C2C12 statin,MITF TRPM1 inh,EBV LMP1 NFkB,MITF act,esBAF inh
CC(Sc1nnc(-c2cccs2)n1N)C(=O)NCC1CCCO1 (stereo unspecified),-2.8,x,-5.6,-2.9,6.1,x
COc1cccc(-c2nc(-c3ccc(C(=O)O)cc3)no2)c1,22.0,-41.3,-4.0,-31.8,5.9,7.7
CNC(=S)Nc1ccc(OCc2ccccc2)cc1,1.6,-22.5,-12.9,-9.4,18.5,40.9*
O=C(c1cccs1)n1nc(-c2ccc(Cl)cc2)nc1NCc1ccco1,51.7*,x,-21.3,-5.9,x,x
CCCNc1nc(C)nc2c1cnn2CCc1ccccc1,x,-10.8,-60.2,-14.7,60.3,19.3
C=CCN(C(=O)C1CC(=O)N(C2CCCC2)C1)c1nc(-c2ccc(S(C)(=O)=O)cc2)cs1 (stereo unspecified),14.6,-20.9,-45.9,-18.7,46.1,53.9*
Cc1cccc(OCC(=O)NCCNC(=O)c2ccncc2)c1,-0.5,2.4,4.4,1.2,0.5,-8.5
O=C(c1ccco1)N1CCN(Cc2ccc(F)cc2)CC1,-0.4,9.7,6.5,-25.8,-4.6,5.7
COc1cc2c(cc1OC)C(c1ccc(Cl)cc1)CC(=O)N2 (stereo unspecified),-1.2,18.6,13.9,0.0,x,0.4
O=C(NOCc1ccccc1)c1ccc(Cl)cc1Cl,7.8,-1.1,10.6,46.1*,-9.0,-65.5
C[C@@H]1CCCCO[C@@H](CN(C)C(=O)Nc2ccc3c(c2)OCO3)[C@@H](C)CN([C@@H](C)CO)C(=O)c2cc(NC(=O)Nc3ccccc3)ccc2O1,x,x,x,x,x,-4.4
Cc1ccc(C(=O)Nc2ncc([N+](=O)[O-])s2)cc1,-1.7,-48.3,62.8*,68.2*,x,-81.7
C(=C\c1nnc(-c2cccs2)o1)/c1ccccc1,-1.9,2.2,-122.2,-7.3,122.7*,7.2
N#C/C(=C\c1ccc(N2CCCCC2)o1)C(=O)Nc1cccc(Br)c1,37.9*,x,0.3,-30.3,3.6,x
N=c1oc2ccccc2cc1C(=O)Nc1ccccc1,-2.3,19.5,15.6,10.3,x,-5.5
CCNC(=S)Nc1cc2oc3ccccc3c2cc1OC,1.8,-8.6,1.3,-4.8,0.3,45.3*
C[C@H]1CN([C@@H](C)CO)C(=O)c2cc(NC(=O)Cc3cn(C)c4ccccc34)ccc2O[C@H]1CN(C)C(=O)Nc1ccc2c(c1)OCO2,x,1.1,x,x,x,12.2
Cc1ccc(C(=O)CSc2nnc(-c3ccco3)n2Cc2ccccc2)cc1,-0.5,82.9*,-65.9,-14.2,70.5,28.3
CN(C)CC(=O)N1CC[C@H]2[C@@H]1c1cc(Br)ccc1N(C)[C@H]2CO,x,-8.8,x,x,x,-2.3
Cc1ccc(NC(=O)/C=C/c2ccc3c(c2)OCO3)nc1,30.2*,x,-81.0,-24.8,u,x
COc1ccc(-c2csc(C(NC(C)=O)c3cccc(OC)c3)n2)cc1 (stereo unspecified),0.2,43.8,x,x,x,0.5
O=C(NC(=S)Nc1ccc(NC(=O)c2ccccc2)cc1)c1ccc(F)cc1,1.8,x,-6.5,4.3,6.5,x
CCCCN1C(=O)N(C)C2C1N(C)C(=O)N2CCCC (stereo unspecified),-3.3,x,11.7,-3.8,-10.3,x
Cc1ccccc1Cn1c(CN2CCc3ccccc3C2)nc2c1c(=O)n(C)c(=O)n2C,x,-35.3,1.3,7.3,-1.8,2.4
Cc1cccc(-c2nc3cc([N+](=O)[O-])ccc3o2)c1,28.4,-0.1,-88.7,-20.5,90.9*,57.1*
CS(=O)(=O)NN1C(=O)c2ccccc2NC1c1ccccc1F (stereo unspecified),2.8,5.0,1.6,-2.0,-1.1,-2.3
O=C(C[C@@H]1CC[C@@H](NC(=O)C2CCC2)[C@@H](CO)O1)NCc1ccncc1,x,7.6,x,x,x,-2.5
CCOc1ccc(N/C=C/C(=O)c2ccc3ccccc3c2)c([N+](=O)[O-])c1,5.3,-11.1,-86.7,-30.9,77.8,49.8*
CCOc1ccc2nc(SCC(=O)c3ccccc3)sc2c1,8.3,-20.4,-62.3,-29.2,60.0,47.1*
CCCNS(=O)(=O)c1ccc(CCC(=O)NCc2ccc3c(c2)OCO3)cc1,x,x,11.5,5.3,-9.9,x

# Screening results (PubChem)
